Experimental findings from PubChem BioAssay (NCI) are described below.

Assay in all cases: NCI-60 one-dose screen, 48 h (100 = growth as untreated, 0 = no growth, -100 = all killed)
Settings in all cases: 10 µM

Assay [1] deals with SK-MEL-2 melanoma.
Assay [2] concerns EKVX NSCLC.
The subject of assay [3] is SN12C renal.
Assay [4] has as its system UO-31 renal.
Assay [5] relates to TK-10 renal.
Assay [6] deals with ACHN renal.
Assay [7] has as its system CAKI-1 renal.
For assay [8], the system named is A498 renal.
The test system of assay [9] is MOLT-4 leukemia.
Assay [10] deals with SR leukemia.
The subject of assay [11] is OVCAR-8 ovarian.
For assay [12], the system named is OVCAR-5 ovarian.
The subject of assay [13] is OVCAR-4 ovarian.
Assay [14] has as its system SK-OV-3 ovarian.
Assay [15] relates to IGROV1 ovarian.
Assay [16] has as its system OVCAR-3 ovarian.
Assay [17] deals with HS 578T breast.
In assay [18] the test system is NCI/ADR-RES ovarian.
The subject of assay [19] is CCRF-CEM leukemia.
Assay [20] relates to RPMI-8226 leukemia.

Each structure is given as a SMILES string. Compounds without any hit were thinned out: in the full panel of roughly 83,000, 20% have a hit.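 Treatment: one concentration, 48 hours, 96-well format. Scoring: percent growth, with anything below 10 considered active.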 Unmarked numbers belong to inactive results. Activity calls are given as the source filed them.

Consider `Cc1c(O)c(=O)ccn1C1CCC(CC2CCC(n3ccc(=O)c(O)c3C)CC2)CC1` (centres undefined), for which the growth is 66.8% in assay [1]; 10.2% in [2]; 41.5% in assay [3]; 38.6% in [4]; 50.1% in assay [5]; 35.7% in [6]. Moreover, the growth is 25.2% in assay [7]; 50.9% in assay [8]; 25.7% in assay [9]; 41.8% in assay [10]; 33.5% in assay [11]; 54.5% in assay [12]. Moreover, the growth in [13] was 32.2%; in assay [14], 49.9%; in assay [15] it was 32.5%; in [16] it was 28.3%; in [17], 21.9%; in assay [18], 83%.

On to `COC(=O)C1OC1c1cc([N+](=O)[O-])ccc1OC` (centres undefined), for which the growth in assay [1] was 111%; in assay [2] it was 102%; in [3], 107%; in [4], 74.4%; in assay [5] it was 107%; in assay [6] it was 108%. The growth in [7] is 83.2%; in assay [8], 127%; in [9] it was 83.6%; in [10] it was 84.4%; in assay [11], 105%; in assay [12], 105%. Further, the growth in assay [13] was 101%; in assay [14], 92.1%; in [15], 93%; in [16], 109%; in [17], 111%; in assay [18], 101%.

Take `COc1ccc(C(=O)CC(CC(=O)c2ccc(OC)cc2)c2c(C)nn(-c3ccccc3)c2Cl)cc1`: the growth in assay [1] was 94.3%; in assay [2] it was 102%; in assay [3] it was 93.3%; in [4], 72.8%; in assay [5], 103%; in assay [6] it was 90.8%. The growth in assay [7] was 85.1%; in assay [8], 80.8%; in assay [12], 91.8%; in [13] it was 101%; in [14], 109%; in assay [15], 104%. The growth is 115% in assay [16] and 95.5% in assay [18].

On to `COc1ccc(-c2cc(-c3ccc(OC)c(OC)c3)nc(SCCCC(=O)NO)n2)cc1`, for which the growth in assay [1] is -5.66% (active); in assay [2], -15.3% (active); in assay [3], 5.59% (active); in [4] it was -74.3% (active); in assay [5] it was -0.0305% (active); in [6], -24.9% (active). Besides, the growth is -29.2% (active) in assay [7]; -32.4% (active) in assay [8]; 7.15% (active) in assay [9]; 15.1% in assay [10]; 15.9% in [12]; 13.1% in assay [13]. Besides, the growth in assay [14] was -21.3% (active); in assay [15], -25.1% (active); in [16], -24% (active); in assay [17] it was 4.08% (active); in assay [18], -34.7% (active).

With `COc1cccc(CNc2cccc3cn[nH]c23)c1O`, the growth in assay [1] was 103%; in assay [2] it was 79.9%; in assay [3] it was 91%; in [4] it was 60.1%; in assay [5], 92.4%; in [6] it was 98.7%. The growth in assay [7] was 85.9%; in [19] it was 101%; in assay [9] it was 98%; in assay [10], 103%; in assay [20], 100%; in assay [11], 96.5%. For the same compound, the growth in [12] is 106%; in [13], 80.7%; in assay [14] it was 101%; in assay [15] it was 88.8%; in assay [16], 100%; in [18], 105%.

For `Nc1cc(Br)c(-c2nn3c(CCC(=O)c4nc5ccccc5[nH]4)nnc3s2)c(Br)c1`, the growth in assay [1] is 100%; in [2], 95.5%; in [3] it was 97.7%; in assay [4], 71.1%; in assay [5] it was 117%; in [6], 99.8%. For the same compound, the growth in [7] was 95.4%; in assay [8], 65.6%; in assay [9] it was 84.9%; in assay [10] it was 88.1%; in [20], 85.1%; in assay [11], 96.5%. Also, the growth is 122% in assay [12]; 113% in assay [14]; 101% in [15]; 105% in assay [16]; 90% in [17]; 97.3% in [18].

Take `C/C(=C/CCC(C)[C@@H]1CC[C@]2(C)C3=C(CC[C@@]12C)[C@@]1(C)CCC(=O)C(C)(C)[C@@H]1CC3)C(=O)O` (some centres undefined): the growth was -52.1% (active) in assay [1]; -76.5% (active) in assay [2]; -77.5% (active) in assay [3]; -95.5% (active) in assay [4]; -86.1% (active) in assay [5]; -93.5% (active) in assay [6]. For the same compound, the growth in assay [7] was -92.8% (active); in assay [19] it was -21% (active); in assay [9], -35.3% (active); in assay [11], -21.9% (active); in assay [12], -75.6% (active); in assay [13], -70.2% (active). For the same compound, the growth in assay [14] is -97.5% (active); in assay [15] it was -87% (active); in assay [16], -96% (active); in assay [17], -37.3% (active).

In the case of `CCNc1nc(C(F)(F)F)nc2c1sc(=S)n2-c1ccccc1`, the growth in assay [1] is 88.1%; in assay [2], 86.1%; in [3], 100%; in assay [4] it was 104%; in assay [5], 88.8%; in assay [6], 93.1%. For the same compound, the growth in assay [7] is 93.6%; in assay [9], 81.8%; in assay [10], 83.5%; in assay [11], 96.1%; in assay [12], 112%; in assay [13], 98.2%. For the same compound, the growth was 102% in assay [14]; 102% in assay [15]; 107% in [16]; 107% in assay [17]; 92.9% in assay [18].

As to `COc1ccc(-c2nn(-c3cccc(Cl)c3)cc2-c2cc(-c3ccccc3)[nH]c(=O)c2C#N)cc1`, the growth in [1] was 56.7%; in assay [2], 57.2%; in assay [3], 67.7%; in assay [4] it was 24.7%; in assay [5], -12.8% (active); in assay [6], 11%. Besides, the growth in assay [7] is 40.8%; in assay [19] it was 91.7%; in assay [9], 79.6%; in assay [10], 64.8%; in assay [11] it was 26.3%; in assay [12], 94.1%. In addition, the growth in [13] was 31%; in assay [14] it was -47.3% (active); in assay [15] it was 49.4%; in assay [16], 25.8%; in assay [17], 23.5%; in assay [18], 37.8%.
